Most compounds without a hit are left out; they make up all but 28% or so of the library.
CYP2C19 inh: human CYP2C19 inhibition; P33261; CYP2C19 Supersomes, luciferin-H EGE luminescence, 30 min; inhibition, % at 5 µM; 96,000 tested, 21% active; AID 778;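 active = CYP2C19 inhibition above a set limit at 5 µM in the primary screen, cut at about 50% in these data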
CYP2C19 act: increases human CYP2C19 enzyme activity | 96,000 tested, under 10 active | P33261 | recombinant CYP2C19, luciferin-H EGE luminescence; active compounds read high; 0 = fully inhibited enzyme, 1 = untreated enzyme | activation factor at 5 µM;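 active = activation factor of at least 2 at 5 µM in the primary screen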
CD11b adhes inh: inhibitors of human CD11b/CD18 binding to fibrinogen | inhibition, % at 10 µM | 93,000 tested, 0.54% active | AID 1497 | K562 CD11b/CD18 adhesion to fibrinogen, ATPlite luminescence; Mn2+ added to activate the integrin | P05107+P11215;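 active = primary inhibition of 50% or more at 10 µM, then 40% or more on retest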
CYP2C9 inh: inhibitors of human CYP2C9; P11712; CYP2C9 Supersomes, luciferin-H conversion, luminescence; inhibition, % at 5 µM; 96,000 tested, 20% active; AID 777;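 active = blocking of liver enzyme CYP2C9 beyond about 50% at 5 µM, limit read from the data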
Target sequence (P11712 whole entry, looked up): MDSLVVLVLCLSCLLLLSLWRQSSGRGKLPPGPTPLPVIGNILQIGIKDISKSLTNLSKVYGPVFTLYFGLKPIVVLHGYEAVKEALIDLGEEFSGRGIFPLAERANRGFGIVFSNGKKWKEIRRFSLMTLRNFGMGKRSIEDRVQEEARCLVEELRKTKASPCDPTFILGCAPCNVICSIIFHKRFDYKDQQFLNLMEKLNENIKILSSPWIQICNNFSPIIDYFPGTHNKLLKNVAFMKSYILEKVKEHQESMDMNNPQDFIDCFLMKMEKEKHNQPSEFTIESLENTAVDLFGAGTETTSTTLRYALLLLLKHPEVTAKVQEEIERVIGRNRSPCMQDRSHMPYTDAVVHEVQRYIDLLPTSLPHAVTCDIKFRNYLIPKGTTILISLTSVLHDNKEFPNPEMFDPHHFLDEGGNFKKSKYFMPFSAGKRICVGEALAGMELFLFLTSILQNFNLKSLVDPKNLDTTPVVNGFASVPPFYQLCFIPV
CYP2C9 activ: CYP2C9 (human) activation | recombinant CYP2C9, luciferin-H conversion, luminescence; active compounds read high; factor 1 = untreated enzyme, 0 = blocked | activation factor at 5 µM | 96,000 tested, 1.4% active | P11712;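 active = activation factor of 2 or more for CYP2C9 at a 5 µM dose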
Mac1 fbg enh: increases human CD11b/CD18 adhesion to fibrinogen; K562 CD11b/CD18 adhesion to fibrinogen, ATPlite luminescence; activation, % at 10 µM; 93,000 tested, 0.07% active; AID 1499;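 active = 10 µM primary screen giving 50% or more activity, confirmed by 40% or more on retest at that dose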
A number is an active result; 0 = inactive; - = not tested or not shown.

SMILES	CYP2C19 inh	CYP2C19 act	CD11b adhes inh	CYP2C9 inh	CYP2C9 activ	Mac1 fbg enh
O=c1oc2ccccc2cc1NCc1ccccc1O	59	0	0	0	0	0
O=C(NCC(c1cccs1)N1CCOCC1)c1ccccc1NS(=O)(=O)c1ccc(Cl)c([N+](=O)[O-])c1 (stereo unspecified)	-	-	101	-	-	0
CC(C)NS(=O)(=O)c1ccc(NC(=O)C2CC3C=CC2C3)cc1 (stereo unspecified)	0	0	-	0	0	-
CCC(=NCCN1CCNCC1)C1=C(O)CC(C)(C)CC1=O	0	0	0	0	0	0
CCCCC(CC)C(=O)NCc1ccccc1OC (stereo unspecified)	53	0	0	0	0	0
CCCOC(=O)CSC1=C(C#N)C(c2ccccc2Cl)CC(=O)N1 (stereo unspecified)	95	0	0	96	0	0
Cc1ccccc1-n1nnnc1SCC(N)=O	0	0	0	0	0	0
O=C(CCSCc1cccc(Cl)c1)NC1CCCC1	-	-	0	-	-	0
CC(C)(C)C(=O)C(Cc1ccccc1Cl)n1cncn1 (stereo unspecified)	59.5	0	0	0	0	0
O=C(NCc1cccnc1)c1ccc(Cl)c(Cl)c1	75	0	0	0	0	0
CC(C)C(=O)N1C2CCC1CC(O)(c1ccc(F)cc1)C2 (stereo unspecified)	0	0	-	0	0	-
O=C(COC(=O)c1ccc(=O)n(Cc2ccccc2)n1)Nc1ccc2c(c1)OCCO2	0	0	0	0	0	0
COc1ccccc1-n1c(SCC(=O)NC2CCS(=O)(=O)C2)nc2cc([N+](=O)[O-])ccc21 (stereo unspecified)	-	-	0	-	-	0
Cc1ccc(S(=O)(=O)Nc2cc(-c3nn(C)c(=O)c4ccccc34)ccc2N2CCOCC2)cc1	93.0	0	0	94.5	0	0
O=C(Nc1nc(-c2cc(Cl)sc2Cl)cs1)c1cccs1	0	0	0	83	0	0
CCOC(=O)Cc1csc(NC(=O)C2CCCN(S(=O)(=O)c3cnc[nH]3)C2)n1 (stereo unspecified)	0	0	0	0	0	0
O=C(c1ccco1)N1CCN(S(=O)(=O)c2ccc3c(c2)CCN3C(=O)C2CC2)CC1	69	0	-	0	0	-
COc1ccc2cc3cc(C(=O)N4CCN(Cc5ccc6c(c5)OCO6)CC4)oc3nc2c1	0	0	-	53	0	-
O=S(=O)(Cc1ccccc1Cl)N1CCCCC1	59.8	0	0	0	0	0
Cn1ncc(Br)c1C(=O)Nc1ccc(Cl)cn1	0	0	0	0	0	0
COc1cccc(Oc2cn[nH]c2-c2ccc(O)cc2O)c1	98	0	-	97	0	-
CCOc1ccc(CSC(CC(=O)O)C(=O)O)cc1 (stereo unspecified)	0	0	0	0	0	0
CCOCC(=O)Nc1ccc(S(=O)(=O)NCCc2ccccc2)cc1	60.3	0	0	0	0	0
CC1CC(C)CN(C(=O)COc2ccc(-c3nnco3)cc2)C1 (stereo unspecified)	50.5	0	0	0	0	0
O=C(CCCOc1ccccc1)N1CCCCC1	56	0	0	0	0	0
SMILES	CYP2C19 inh	CYP2C19 act	CD11b adhes inh	CYP2C9 inh	CYP2C9 activ	Mac1 fbg enh
CC1=C(C(=O)OC(C)C)C(c2c(O)ccc3ccccc23)NC(=O)N1 (stereo unspecified)	86	0	0	0	0	0
COc1ccc(Cn2nnnc2C(C(C)C)N2CCc3ccccc32)cc1 (stereo unspecified)	71	0	0	68	0	0
CCCC(=O)NC(=S)Nc1ccc(NC(=O)C(C)C)c(OC)c1	-	-	0	-	-	0
CC(C)OC(=O)CSc1nnc(-c2cccnc2)n1N	0	0	0	0	0	0
Cc1cc2c(n1-c1ccc(Br)cc1)CC(C)(C)CC2=O	67	0	0	0	0	0
Cc1ccc2[nH]c3c(c2c1)CN(C(=O)CN1CCN(c2ccccn2)CC1)CC3	0	0	0	0	0	0
CC1(C(=O)OCC(=O)c2c[nH]c3ccccc23)CC1(Cl)Cl (stereo unspecified)	96.8	0	0	85.2	0	0
CCC(=O)Nc1cc(-c2nn(CC(=O)N3CCCCC3)c(=O)c3ccccc23)ccc1N1CCOCC1	0	0	0	0	0	0
COC(=O)c1cccc(OCC(O)Cn2cnc3cc(C)c(C)cc32)c1 (stereo unspecified)	0	0	0	0	0	0
Cc1cc(SCC(N)=O)nc(SCC(=O)c2ccccc2)n1	0	0	0	0	0	0
CCn1c(Cc2ccccc2)nnc1SCC(=O)Nc1nccs1	0	0	0	0	0	0
Cn1nnc(-c2ccc(OCc3ccccc3F)cc2)n1	66.2	0	0	0	0	0
CCN(CC)c1ccc(NC(=O)c2cccc(OC)c2)c(C)c1	0	0	0	0	2.5	0
Cc1cc(C)n(-c2ccc(C(=O)OCC(=O)Nc3ccc(Cl)c(S(=O)(=O)N(C)C)c3)cc2)n1	83	0	0	0	0	0
Cc1ccc(C)c(NC(=S)NNC(=O)c2sccc2C)c1	79	0	0	89	0	0
COc1ccc(Cl)cc1C(=O)Nn1c(C)nc2ccccc2c1=O	57.0	0	-	52.3	0	-
CCOC(=O)C1CCN(C(=O)CCc2c(C)nc3cc(-c4ccccc4)nn3c2C)CC1	0	0	0	0	0	0
CC(Sc1nnc(-c2cccs2)n1-c1ccccc1)C(=O)NCc1ccc2c(c1)OCO2 (stereo unspecified)	75	0	0	93	0	0
CCNS(=O)(=O)c1cc(Br)ccc1OC	0	0	0	0	0	0
CCCN=C1N/C(=C\c2ccco2)C(=O)N1c1ccccc1	0	0	0	0	0	0
Cc1ccc(NC(=O)CS(=O)CC(=O)NCC2CCCO2)cc1 (stereo unspecified)	0	0	0	0	0	0
O/N=C/c1cc(Cl)ccc1OCc1cccc2ccccc12	53	0	-	76	0	-
Cc1cc(SCCOc2ccc(Br)cc2)nc(N)n1	0	0	0	53.9	0	0
CCN(CC)c1ccc(/C=C(\C#N)c2nc(-c3cccs3)c(NC(C)=O)s2)cc1	-	-	0	-	-	0
O=C(OCCN=C1NS(=O)(=O)c2ccccc21)C1CC(=O)N(c2ccc3ccccc3c2)C1 (stereo unspecified)	0	0	0	0	0	0
COc1ccc(NC(=O)CN2CCN(CC(=O)Nc3ccccc3Cl)CC2)cc1Cl	91.3	0	-	57.1	0	-
CC(=O)c1cccc(S(=O)(=O)NCC(c2ccco2)N2CCCCC2)c1 (stereo unspecified)	75	0	0	0	0	0
CC(C)c1ccc(NC(=O)CSc2nnc(-c3ccccn3)n2C)cc1	0	0	0	0	0	0
CCN(CC)C(=O)CSc1nc2ccccc2c(=O)n1OC(C)C	0	0	0	58	0	0

Screening data as filed in PubChem BioAssay.
